Data from PubChem BioAssay AID1159580 (chemical genetic matrix, 2015).
Several values for one entry are separate records, joined by “and”; a condition that tells them apart may be missing. Equal entries are not always repeated. The whole screen tested about 5,500 compounds, of which about 2,000 (36%) were called active. Roughly 18% stayed inconclusive and do not appear here. No stated cut-off is given here; in the data, active means normalized growth mostly below about 0.91 (no sharp cut-off); inconclusive means no clear call, values can overlap the other calls; inactive means mostly above about 0.92. The list shows a part of the results.

Experiment: chemical genetic growth profiling, strain panel (AID 1159580);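 further: tested at 20 µM; growth read once vehicle control cultures reached saturation at 30 °C; 1 = growth at the plate median or of vehicle wells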
Conditions: S. cerevisiae deletion strains, growth OD
[1] = locus YGR078C, strain PAC10, stronger effect = lower value

Measured: normalized growth

CC1CC2C3CCC4=CC(=O)C=CC4(C)C3(F)C(O)CC2(C)C1(O)C(=O)CO (stereo not given)
inactive: locus YAL040C, strain CLN3, stronger effect = lower value 0.987 | locus YDR363W, strain ESC2, stronger effect = lower value 0.955 | locus YER002W, strain NOP16, stronger effect = lower value 1 | [1] 1.02 | locus YNL175C, strain NOP13, stronger effect = lower value 1.01 | locus YNL197C, strain WHI3, stronger effect = lower value 0.999 | locus YNL224C, strain SQS1, stronger effect = lower value 1.01 | locus YOR083W, strain WHI5 (second series), stronger effect = lower value 1.01

CCN(CC)Cc1ccc(Nc2ccnc3cc(Cl)ccc23)cc1O
inactive: locus YAL021C, strain ccr4, stronger effect = lower value 0.986 | locus YAL026C, strain drs2, stronger effect = lower value 1.03 | locus YAL030W, strain snc1, stronger effect = lower value 1 | locus YBL061C, strain skt5, stronger effect = lower value 1.03 | locus YBR009C, strain hhf1, stronger effect = lower value 0.96 | locus YBR021W, strain FUR4, stronger effect = lower value 0.995 | locus YBR023C, strain chs3, stronger effect = lower value 1.03 | locus YBR171W, strain sec66, stronger effect = lower value 1.05 | locus YBR229C, strain ROT2, stronger effect = lower value 1 | locus YBR231C, strain swc5, stronger effect = lower value 0.989 | locus YBR279W, strain paf1, stronger effect = lower value 1.01 | locus YCL011C, strain gbp2, stronger effect = lower value 1 | locus YCL016C, strain dcc1, stronger effect = lower value 1.02 | locus YCL029C, strain bik1, stronger effect = lower value 1 | locus YCL061C, strain MRC1, stronger effect = lower value 1.01 | locus YCL069W, strain vba3, stronger effect = lower value 1.02 | locus YCR088W, strain abp1, stronger effect = lower value 1.03 | locus YDL005C, strain med2, stronger effect = lower value 1.04 | locus YDL035C, strain GPR1, stronger effect = lower value 1.01 | locus YDL040C, strain nat1, stronger effect = lower value 1 | locus YDL074C, strain BRE1, stronger effect = lower value 1 | locus YDL101C, strain DUN1, stronger effect = lower value 1.01 | locus YDL185W, strain tfp1, stronger effect = lower value 0.997 | locus YDL192W, strain arf1, stronger effect = lower value 0.999 | locus YDR001C, strain nth1, stronger effect = lower value 1.03 | locus YDR069C, strain doa4, stronger effect = lower value 1.01 | locus YDR101C, strain arx1, stronger effect = lower value 0.988 | locus YDR137W, strain rgp1, stronger effect = lower value 1.07 | locus YDR150W, strain NUM1, stronger effect = lower value 1.01 | locus YDR159W, strain sac3, stronger effect = lower value 0.941 | locus YDR162C, strain NBP2, stronger effect = lower value 1.02 | locus YDR195W, strain ref2 0.971 | locus YDR297W, strain sur2, stronger effect = lower value 1.02 | locus YDR318W, strain mcm21, stronger effect = lower value 1 | locus YDR334W, strain swr1, stronger effect = lower value 1.02 | locus YDR335W, strain msn5, stronger effect = lower value 1.03 | locus YDR388W, stronger effect = lower value 0.998 | locus YDR502C, strain sam2, stronger effect = lower value 0.997 | locus YEL003W, strain gim4, stronger effect = lower value 1.01 | locus YEL037C, strain rad23, stronger effect = lower value 1.03 | locus YEL061C, strain CIN8 (second series), stronger effect = lower value 1.01 | locus YEL061C, strain CIN8, stronger effect = lower value 1 | locus YER015W, strain faa2, stronger effect = lower value 1 | locus YER016W, strain bim1, stronger effect = lower value 1.03 | locus YER110C, stronger effect = lower value 0.999 | locus YER111C, strain swi4, stronger effect = lower value 1.03 | locus YER155C, strain BEM2 (second series), stronger effect = lower value 0.865 | locus YER155C, strain BEM2, stronger effect = lower value 1 | locus YER167W, strain BCK2, stronger effect = lower value 1.01 | locus YFR010W, strain ubp6, stronger effect = lower value 0.992 | locus YGL078C, strain dbp3, stronger effect = lower value 1 | locus YGL086W, strain mad1, stronger effect = lower value 0.996 | locus YGL167C, strain pmr1, stronger effect = lower value 1.01 | locus YGL173C, strain kem1, stronger effect = lower value 0.991 | locus YGL227W, strain vid30, stronger effect = lower value 1.01 | locus YGL240W, strain doc1, stronger effect = lower value 0.958 | locus YGL248W, strain PDE1, stronger effect = lower value 1.01 | locus YGL253W, strain hxk2, stronger effect = lower value 1.01 | [1] 1 | locus YGR135W, strain pre9, stronger effect = lower value 0.994 | locus YGR229C, strain SMI1, stronger effect = lower value 1.02 | locus YGR252W, strain gcn5, stronger effect = lower value 0.96 | locus YHR013C, strain ard1, stronger effect = lower value 0.96 | locus YHR027C, strain rpn1, stronger effect = lower value 1.01 | locus YHR030C, strain SLT2, stronger effect = lower value 1.01 | locus YHR079C, strain IRE1 (second series), stronger effect = lower value 0.999 | locus YHR079C, strain IRE1, stronger effect = lower value 1.07 | locus YHR094C, strain hxt1, stronger effect = lower value 0.998 | locus YHR129C, strain ARP1, stronger effect = lower value 1 | locus YHR142W, strain chs7, stronger effect = lower value 1.03 | locus YHR200W, strain rpn10, stronger effect = lower value 0.997 | locus YIL066C, strain RNR3, stronger effect = lower value 1.02 | locus YIL073C, strain SPO22, stronger effect = lower value 1.01 | locus YIL125W, strain kgd1, stronger effect = lower value 1 | locus YIR030C, strain dcg1, stronger effect = lower value 0.997 | locus YJL092W, strain hpr5, stronger effect = lower value 1.01 | locus YJL095W, strain BCK1 (second series), stronger effect = lower value 1.01 | locus YJL095W, strain BCK1, stronger effect = lower value 1 and 1.05 | locus YJL115W, strain asf1, stronger effect = lower value 1.04 | locus YJL129C, strain trk1, stronger effect = lower value 1.01 | locus YJL134W, strain LCB3, stronger effect = lower value 1.01 | locus YJL154C, strain vps35, stronger effect = lower value 1.02 | locus YJL164C, strain tpk1, stronger effect = lower value 1 | locus YJL166W, strain qcr8, stronger effect = lower value 0.992 | locus YJL168C, strain set2, stronger effect = lower value 1 | locus YJL187C, strain SWE1 (second series), stronger effect = lower value 1 | locus YJR043C, strain POL32, stronger effect = lower value 0.996 | locus YJR066W, strain TOR1, stronger effect = lower value 0.992 | locus YJR075W, strain HOC1, stronger effect = lower value 1.01 | locus YKL009W, strain mrt4, stronger effect = lower value 0.997 | locus YKL068W, stronger effect = lower value 0.996 | locus YKL085W, strain MDH1 (second series), stronger effect = lower value 0.995 | locus YKL085W, strain MDH1, stronger effect = lower value 0.995 | locus YKL160W, strain elf1, stronger effect = lower value 1.04 | locus YKL190W, strain CNB1, stronger effect = lower value 1.01 | locus YKR001C, strain vps1, stronger effect = lower value 0.999 | locus YKR026C, strain gcn3, stronger effect = lower value 1.03 | locus YKR091W, strain srl3, stronger effect = lower value 1.02 | locus YLL001W, strain dnm1, stronger effect = lower value 1.01 | locus YLL026W, stronger effect = lower value 1.02 | locus YLL041C, strain sdh2, stronger effect = lower value 1.03 | locus YLR027C, strain aat2, stronger effect = lower value 1.01 | locus YLR039C, strain RIC1, stronger effect = lower value 1.01 | locus YLR058C, strain SHM2, stronger effect = lower value 1.01 | locus YLR102C, strain apc9, stronger effect = lower value 0.993 | locus YLR113W, strain HOG1, stronger effect = lower value 1.06 | locus YLR221C, strain rsa3, stronger effect = lower value 0.987 | locus YLR258W, strain gsy2, stronger effect = lower value 1.03 | locus YLR262C, strain YPT6 (second series), stronger effect = lower value 1.02 | locus YLR262C, strain YPT6, stronger effect = lower value 1.06 | locus YLR268W, strain sec22, stronger effect = lower value 0.993 | locus YLR320W, strain mms22, stronger effect = lower value 0.939 | locus YLR330W, strain CHS5, stronger effect = lower value 1.01 | locus YLR342W, strain FKS1 (second series), stronger effect = lower value 0.984 | locus YLR342W, strain FKS1, stronger effect = lower value 1.01 | locus YLR357W, strain rsc2, stronger effect = lower value 1.06 | locus YLR370C, strain arc18, stronger effect = lower value 1.02 | locus YLR371W, strain rom2, stronger effect = lower value 1 | locus YLR384C, strain iki3, stronger effect = lower value 1.01 | locus YLR418C, strain cdc73, stronger effect = lower value 0.98 | locus YML016C, strain PPZ1, stronger effect = lower value 1 | locus YML032C, strain rad52, stronger effect = lower value 0.99 | locus YML120C, strain ndi1, stronger effect = lower value 1.02 | locus YML124C, strain tub3, stronger effect = lower value 1.01 | locus YMR058W, strain fet3, stronger effect = lower value 0.93 | locus YMR078C, strain ctf18, stronger effect = lower value 1 | locus YMR125W, strain sto1, stronger effect = lower value 1.05 | locus YMR129W, stronger effect = lower value 1.02 | locus YMR205C, strain PFK2, stronger effect = lower value 0.983 | locus YMR223W, strain ubp8, stronger effect = lower value 1 | locus YMR231W, strain pep5, stronger effect = lower value 1.01 | locus YMR307W, strain GAS1, stronger effect = lower value 1.01 | locus YNL067W, strain RPL9B, stronger effect = lower value 1 | locus YNL071W, strain lat1, stronger effect = lower value 1.03 | locus YNL128W, strain TEP1, stronger effect = lower value 1.02 | locus YNL153C, strain GIM3, stronger effect = lower value 0.987 | locus YNL183C, strain NPR1, stronger effect = lower value 1 | locus YNL209W, strain ssb2, stronger effect = lower value 1.01 | locus YNL233W, strain BNI4, stronger effect = lower value 1 | locus YNL248C, strain rpa49, stronger effect = lower value 1.03 | locus YNL250W, strain rad50, stronger effect = lower value 0.997 | locus YNL271C, strain bni1, stronger effect = lower value 1.03 | locus YNL298W, strain CLA4, stronger effect = lower value 1.01 | locus YNL307C, strain MCK1, stronger effect = lower value 0.997 | locus YNL322C, strain KRE1 (second series), stronger effect = lower value 1.05 | locus YNR049C, strain mso1, stronger effect = lower value 1.01 | locus YNR052C, strain pop2, stronger effect = lower value 1 | locus YOL006C, strain TOP1, stronger effect = lower value 1.04 | locus YOL012C, strain htz1 1.13 | locus YOL147C, strain pex11, stronger effect = lower value 0.996 | locus YOR001W, strain rrp6, stronger effect = lower value 0.995 | locus YOR061W, strain CKA2, stronger effect = lower value 1.01 | locus YOR069W, strain VPS5, stronger effect = lower value 1 | locus YOR070C, strain gyp1, stronger effect = lower value 1.02 | locus YOR080W, strain dia2, stronger effect = lower value 1.01 | locus YOR083W, strain WHI5, stronger effect = lower value 0.986 | locus YOR106W, strain vam3, stronger effect = lower value 1.05 | locus YOR136W, strain idh2, stronger effect = lower value 0.995 | locus YOR144C, strain elg1, stronger effect = lower value 0.99 | locus YOR184W, strain ser1, stronger effect = lower value 0.992 | locus YOR231W, strain MKK1, stronger effect = lower value 1.05 | locus YOR265W, strain rbl2, stronger effect = lower value 1 | locus YOR270C, strain vph1, stronger effect = lower value 1.05 | locus YOR290C, strain snf2, stronger effect = lower value 1.02 | locus YOR316C, strain cot1, stronger effect = lower value 0.997 | locus YPL051W, strain arl3, stronger effect = lower value 1.01 | locus YPL078C, strain atp4, stronger effect = lower value 1.03 | locus YPL106C, strain sse1, stronger effect = lower value 1.05 | locus YPL240C, strain hsp82, stronger effect = lower value 1.02 | locus YPL241C, strain CIN2, stronger effect = lower value 1.01 | locus YPL256C, strain CLN2, stronger effect = lower value 1.01 | locus YPR119W, strain clb2, stronger effect = lower value 1 | locus YPR141C, strain kar3, stronger effect = lower value 1.01 | locus YPR163C, strain tif3, stronger effect = lower value 1.01 | locus YPR167C, strain met16, stronger effect = lower value 1 | strain wtn01, stronger effect = lower value 1
active: locus YDR392W, strain spt3, stronger effect = lower value 0.737
